Data published in PubChem BioAssay (NCATS).
Where “and” joins values, the source holds several entries; their conditions need not be identical. Equal entries are not always repeated. Results filed as inconclusive are left out. Calls of active or inactive are those of the source. Unless noted, calls follow the shape of the full dose curve.

Experiments:
[1] = qHTS assay for small molecule agonists of retinoid X receptor alpha signaling (AID 588544); conditions: HEK293T RXRa-UAS-bla, beta-lactamase reporter, 18 h; 530 nm emission
[2] = target: Retinoic acid receptor RXR-alpha (Homo sapiens) (UniProt P19793); assay: as above; conditions: HEK293T RXRa-UAS-bla, beta-lactamase reporter, 18 h; series mostly up to 76.7 µM
[3] = target: Thyroid hormone receptor beta (Homo sapiens) (UniProt P10828); assay: qHTS assay for small molecule agonists of thyroid hormone receptor beta signaling (AID 588545); conditions: TR-UAS-bla GripTite HEK 293, beta-lactamase ratio, agonist mode, 18 h, percent of T3 response, DMSO as zero; series mostly up to 76.7 µM;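 also: 0% = DMSO only and 100% = 10 nM T3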
Summary of the method: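 TR-UAS-bla-GripTite HEK 293 cells in medium with 2% charcoal/dextran FBS, 0.1 mM NEAA and 1 mM sodium pyruvate were treated with titrated compounds for 18 hrs at 37 C. Beta-lactamase reporter was read with CCF4 dye (ex 405, em 460/530 nm); EC50 from Hill fits.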

[4] = qHTS assay for small molecule antagonists of retinoid X receptor alpha signaling (AID 588546; active = well fitted inhibition curve with a large enough effect in the signal ratio, with a control signal flat, not every such curve was filed as active; the % refers to the signal ratio;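 also: cells stimulated with 9-cis-retinoic acid as agonist; % is scaled to controls: 0 for no effect and ±100 for the full control effect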); conditions: HEK293T RXRa-UAS-bla, beta-lactamase ratio, antagonist mode; measured here: W530 green channel, cytotoxicity proxy
Summary of the method: (§1)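 Beta-lactamase reporter inhibition, read as CCF4 fluorescence ratio (ex 405, em 460/530 nm) after 2 h at RT. HEK293T UAS-bla cells, 2500/well, were stimulated with 9-cis-RA at 500 or 100 nM final alongside test compound for 18 h at 37 C.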

[5] = target: Retinoic acid receptor RXR-alpha (Homo sapiens) (UniProt P19793); assay: as above; conditions: HEK293T RXRa-UAS-bla, beta-lactamase ratio, antagonist mode
Summary of the method: as §1

[6] = target: Thyroid hormone receptor beta (Homo sapiens) (UniProt P10828); assay: qHTS assay for small molecule antagonists of thyroid hormone receptor beta signaling (AID 588547; active = well fitted inhibition curve with a large enough effect in the signal ratio, with a control signal flat, not every such curve was filed as active; the % refers to the signal ratio;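 also: cells stimulated with 0.4 nM T3 agonist during compound exposure; % is scaled to controls: 0 for no effect and ±100 for the full control effect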); conditions: TR-UAS-bla HEK293, beta-lactamase ratio, antagonist mode, 18 h
Summary of the method: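 TR-UAS-bla GripTite HEK293 cells in 2% charcoal/dextran FBS medium; compounds 0.59 nM to 92 uM with T3 at 0.4nM final, 18 h at 37 C. Beta-lactamase read by CCF4 fluorescence (460/530 nm); Hill fits gave IC50 and efficacy.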

[7] = target: Voltage-gated inwardly rectifying potassium channel KCNH2 (Homo sapiens) (UniProt Q12809); assay: qHTS Assay for Small Molecule Inhibitors of the Human hERG Channel Activity (AID 588834; active = well fitted curve in the direction sought with a large enough effect; an effect the other way counts as inactive or inconclusive;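 also: top concentration of the series differs between compounds; % is scaled to controls: 0 for no effect and ±100 for the full control effect; lower thallium flux fluorescence means stronger hERG block; nearly all actives have a fitted effect of over 50% in size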); conditions: U2OS BacMam hERG, FluxOR thallium flux fluorescence; series mostly up to 46.1 µM
Summary of the method: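 Measured: FluxOR fluorescence after thallium stimulation in U2OS cells transduced with hERG by baculovirus. Compounds pre-incubated around 10 min; medium Opti-MEM with 2% FCS. AC50 from Hill equation.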

[8] = target: Luciferin 4-monooxygenase (Photinus pyralis) (UniProt P08659); assay: Biochemical firefly luciferase enzyme assay for NPC (AID 624030; active = well fitted curve in the direction sought with a large enough effect; an effect the other way counts as inactive or inconclusive; also: nearly all actives have a fitted effect of over 70% in size; also: potency is read from the fitted curve at half-maximal effect); conditions: purified P. pyralis luciferase, luminescence, 5 min; series mostly up to 58.6 µM
Summary of the method: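 Purified P. pyralis luciferase at 10 nM in 50 mM Tris Acetate (final), luminescence read within 5 minutes of enzyme addition to compounds. Activity normalised to PTC124 versus DMSO; concentration-response curves classed by r2, magnitude and activity.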

[9] = S16 Schwann cell viability assay (CellTiter-Glo assay) (AID 624031; active = well fitted curve in the direction sought with a large enough effect; an effect the other way counts as inactive or inconclusive;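 also: native untransfected S16 rat Schwann cells; plate controls were DMSO-treated cells for no effect and cell-free wells for full effect; nearly all actives have a fitted effect of over 70% in size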); conditions: S16 rat Schwann cells viability, 24 h; series mostly up to 57.5 µM
Summary of the method: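 Counter-screen for cytotoxicity: parental S16 rat Schwann cells lacking the PMP22 reporters, treated 24 h with compound, viability from cellular ATP by CellTiter-Glo luminescence, normalized to DMSO (0%) and no-cell wells.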

Sequence of Luciferin 4-monooxygenase (Photinus pyralis) (P08659 whole entry, looked up): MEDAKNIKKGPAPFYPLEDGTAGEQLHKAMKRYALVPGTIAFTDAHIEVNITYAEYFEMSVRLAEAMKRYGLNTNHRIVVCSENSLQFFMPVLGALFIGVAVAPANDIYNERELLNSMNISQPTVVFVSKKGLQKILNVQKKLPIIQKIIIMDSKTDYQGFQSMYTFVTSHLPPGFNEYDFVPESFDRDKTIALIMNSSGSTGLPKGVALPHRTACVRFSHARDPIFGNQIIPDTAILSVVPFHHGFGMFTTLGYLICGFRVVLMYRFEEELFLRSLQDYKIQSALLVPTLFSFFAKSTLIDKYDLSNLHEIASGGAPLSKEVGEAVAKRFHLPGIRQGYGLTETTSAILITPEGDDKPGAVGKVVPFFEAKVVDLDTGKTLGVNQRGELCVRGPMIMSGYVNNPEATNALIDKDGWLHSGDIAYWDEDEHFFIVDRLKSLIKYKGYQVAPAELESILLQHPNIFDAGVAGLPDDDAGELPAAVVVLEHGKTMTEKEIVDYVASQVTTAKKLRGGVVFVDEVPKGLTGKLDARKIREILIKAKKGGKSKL
Sequence of Retinoic acid receptor RXR-alpha (Homo sapiens) (P19793 whole entry, looked up): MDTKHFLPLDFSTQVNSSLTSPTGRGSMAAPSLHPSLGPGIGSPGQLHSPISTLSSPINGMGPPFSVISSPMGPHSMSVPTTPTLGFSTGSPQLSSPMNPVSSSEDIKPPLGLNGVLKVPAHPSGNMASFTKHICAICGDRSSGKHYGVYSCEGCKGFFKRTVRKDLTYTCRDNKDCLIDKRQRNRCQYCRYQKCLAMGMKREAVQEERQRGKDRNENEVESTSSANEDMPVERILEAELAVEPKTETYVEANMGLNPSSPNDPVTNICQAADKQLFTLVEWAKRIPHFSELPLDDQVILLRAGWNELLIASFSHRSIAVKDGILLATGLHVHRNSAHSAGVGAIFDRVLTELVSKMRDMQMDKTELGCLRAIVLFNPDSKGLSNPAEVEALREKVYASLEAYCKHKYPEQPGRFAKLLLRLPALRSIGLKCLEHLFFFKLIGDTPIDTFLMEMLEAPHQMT
Sequence of Thyroid hormone receptor beta (Homo sapiens) (P10828 whole entry, looked up): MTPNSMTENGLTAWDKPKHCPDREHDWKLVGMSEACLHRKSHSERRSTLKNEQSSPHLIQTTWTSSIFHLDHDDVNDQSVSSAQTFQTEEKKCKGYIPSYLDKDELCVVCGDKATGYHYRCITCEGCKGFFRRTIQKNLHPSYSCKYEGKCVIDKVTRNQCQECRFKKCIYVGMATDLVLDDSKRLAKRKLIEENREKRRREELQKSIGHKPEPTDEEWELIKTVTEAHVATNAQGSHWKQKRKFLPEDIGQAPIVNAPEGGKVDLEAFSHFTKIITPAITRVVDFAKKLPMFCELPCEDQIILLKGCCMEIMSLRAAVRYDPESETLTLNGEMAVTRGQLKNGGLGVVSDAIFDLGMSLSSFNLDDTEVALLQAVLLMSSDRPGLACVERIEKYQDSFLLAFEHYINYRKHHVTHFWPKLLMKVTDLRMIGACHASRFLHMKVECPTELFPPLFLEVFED
Sequence of Voltage-gated inwardly rectifying potassium channel KCNH2 (Homo sapiens) (Q12809 whole entry, looked up): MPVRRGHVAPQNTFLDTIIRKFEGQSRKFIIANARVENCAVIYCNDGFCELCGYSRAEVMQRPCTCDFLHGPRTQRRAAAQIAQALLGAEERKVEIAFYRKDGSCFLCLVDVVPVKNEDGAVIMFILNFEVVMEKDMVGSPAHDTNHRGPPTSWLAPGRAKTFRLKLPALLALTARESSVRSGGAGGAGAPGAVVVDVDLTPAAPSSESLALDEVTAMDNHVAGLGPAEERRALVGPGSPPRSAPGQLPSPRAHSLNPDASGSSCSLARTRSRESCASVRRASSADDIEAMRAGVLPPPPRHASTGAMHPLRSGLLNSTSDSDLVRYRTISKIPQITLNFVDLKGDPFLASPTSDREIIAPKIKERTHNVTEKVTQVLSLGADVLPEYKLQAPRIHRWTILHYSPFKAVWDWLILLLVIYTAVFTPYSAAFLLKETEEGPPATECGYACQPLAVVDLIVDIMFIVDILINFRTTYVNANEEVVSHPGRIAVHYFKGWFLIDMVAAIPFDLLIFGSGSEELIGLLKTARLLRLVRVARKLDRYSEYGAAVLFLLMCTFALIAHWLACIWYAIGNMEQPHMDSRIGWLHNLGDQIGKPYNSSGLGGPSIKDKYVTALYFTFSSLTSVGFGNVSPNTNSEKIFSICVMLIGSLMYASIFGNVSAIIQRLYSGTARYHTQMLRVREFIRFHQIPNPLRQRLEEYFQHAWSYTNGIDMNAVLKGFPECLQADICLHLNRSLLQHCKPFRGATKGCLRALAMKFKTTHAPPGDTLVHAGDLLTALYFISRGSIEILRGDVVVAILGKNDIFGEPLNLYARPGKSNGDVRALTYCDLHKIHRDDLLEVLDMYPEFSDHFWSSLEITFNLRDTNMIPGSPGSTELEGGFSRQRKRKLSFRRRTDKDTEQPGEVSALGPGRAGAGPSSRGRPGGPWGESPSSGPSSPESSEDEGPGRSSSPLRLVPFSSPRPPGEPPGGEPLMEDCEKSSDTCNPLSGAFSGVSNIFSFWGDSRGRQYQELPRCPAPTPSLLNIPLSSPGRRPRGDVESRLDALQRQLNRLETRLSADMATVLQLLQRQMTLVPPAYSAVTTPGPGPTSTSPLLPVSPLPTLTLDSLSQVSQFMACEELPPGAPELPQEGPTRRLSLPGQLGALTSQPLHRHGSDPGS

Row | SMILES | max response [1] | outcome [2] | outcome [3] | max response [4] | max response [5] | activity change % (negative = inhibition) [6] | Potency [7] | Potency [8] | Potency [9]
1 | S=c1[nH]c2ccccc2s1 | -3.92% | inactive | inactive | 0.276% and 7.73% | 18% (inactive) and -15.5% (inactive) | -9.82% (inactive) and 10.5% (inactive) | inactive | – | –
2 | CN(C)c1ccc(N=NS(=O)(=O)O)cc1 | -5.77% | inactive | inactive | -9.95% and 2.36% | -16.5% (inactive) and -8.55% (inactive) | -11.7% (inactive) | inactive | – | –
3 | CCCOC(=O)c1ccc(O)cc1 | -11.1% and -2.66% and -11% | inactive | inactive | -12% and 3.27% and -2.1% | -6.42% (inactive) and -2.27% (inactive) and -9.81% (inactive) | -17.9% (inactive) and -8.82% (inactive) and 6.79% (inactive) | inactive | inactive | inactive
4 | NCCO | -11.3% | inactive | – | -11.1% | 21.6% (inactive) | -5.7% (inactive) | inactive | inactive | –
5 | Oc1ccccc1O | 7.41% | inactive | inactive | – | – | -12.3% (inactive) | inactive | – | –
6 | Nc1cc(-c2ccncc2)c[nH]c1=O | 3.04% | inactive | inactive | -6.03% | -6.86% (inactive) | – | inactive | inactive | inactive
7 | C#C[C@]1(O)CC[C@H]2[C@@H]3CCc4cc(O)ccc4[C@H]3CC[C@@]21C | – | – | inactive | – | – | -23% (inactive) | inactive | – | inactive
8 | Nc1nc2ccc([N+](=O)[O-])cc2s1 | – | – | – | 0.666% | 16.9% (inactive) | -2.47% (inactive) | inactive | – | –
9 | O=c1cc(-c2ccccc2)oc2ccccc12 | 18.8% | inactive | inactive | -11.8% | -22.5% (inactive) | -4.06% (inactive) and 9.92% (inactive) | inactive | 20.9 µM (active) | –
10 | CC1(C)S[C@@H]2[C@H](NC(=O)[C@H](N)c3ccccc3)C(=O)N2[C@H]1C(=O)O | -24.6% | inactive | – | -6.23% | -0.87% (inactive) | – | – | – | –
11 | O=C(OCc1ccccc1)c1ccccc1 | 2.86% | inactive | inactive | -18.5% | -1.47% (inactive) | 12.6% (inactive) | inactive | – | –
13 | CC(C)NCC(O)COc1cccc2ccccc12 (stereo unspecified) | 16.9% and 0.479% | inactive | inactive | 8.19% | -18.2% (inactive) | -9.73% (inactive) and -17.8% (inactive) | – | – | –
14 | CCCCCCCCCCCCCCCCCC(=O)O | 13.3% and -12.8% and -7.59% | inactive | – | -4.53% and -8.3% and -3.54% | -9.45% (inactive) and 1.81% (inactive) and 3.06% (inactive) | – | inactive | inactive | inactive
15 | Nc1ccc(O)c([N+](=O)[O-])c1 | -11.3% | inactive | inactive | -7.08% and 0.284% | 32% (inactive) and 10.1% (inactive) | 3.22% (inactive) and -23.9% (inactive) | inactive | – | –
16 | CCCCCCCCCCCCCCCC(=O)OC(C)C | 0.385% | inactive | inactive | -10.7% | 8.58% (inactive) | -1.02% (inactive) | inactive | inactive | inactive
17 | C=CCCCCCCCCC(=O)O | -10% | inactive | inactive | -3.51% | -16.4% (inactive) | -5.71% (inactive) | inactive | inactive | inactive
18 | CCCn1c(=O)c2[nH]c(-c3ccc(OCC(=O)NCCN)cc3)nc2n(CCC)c1=O | – | – | – | – | – | – | inactive | – | –
19 | O=C(Nc1ccccc1)c1cc([N+](=O)[O-])ccc1Cl | – | – | inactive | -9.1% | -13.8% (inactive) | 9.48% (inactive) | inactive | – | –
20 | Cc1c(C(=O)O)c(O)cc2c1C(=O)c1c(O)c([C@@H]3O[C@H](CO)[C@@H](O)[C@H](O)[C@H]3O)c(O)c(O)c1C2=O | – | – | – | – | – | – | inactive | – | –
21 | O=C(O)c1cc(O)c(O)c(O)c1 | 4.26% | inactive | inactive | 3.69% | -2.74% (inactive) | -16.5% (inactive) | inactive | inactive | –
22 | COc1cc(CNC(=O)CCCC/C=C/C(C)C)ccc1O | 3.03% and 16.9% | inactive | inactive | 9.1% | 4.06% (inactive) | 11.7% (inactive) and 10.6% (inactive) | inactive | inactive | inactive
